# Article PMC11006913
# Residue numbers refer to the chain shown, from its start.
# Columns and labels:
# Test in all cases: PBM; 200 nM protein, PBS
# Settings in all cases: dsDNA, one strand shown
# NKX2-4 [1] = target: T1, NKX2-4 (Homo sapiens, UniProt Q9H2Z4 175-261, P217L)
# T1 sequence: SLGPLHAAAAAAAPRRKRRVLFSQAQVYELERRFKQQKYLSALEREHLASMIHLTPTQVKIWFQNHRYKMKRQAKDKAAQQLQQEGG
# HOXB9 [2] = target: HOXB9 (Homo sapiens, UniProt P17482 171-250, T197M)
# NKX2-4 [3] = target: T2, NKX2-4 (Homo sapiens, UniProt Q9H2Z4 175-261, T231S)
# T2 sequence: T1 sequence with L43P, T57S
# NKX2-4 [4] = target: T3, NKX2-4 (Homo sapiens, UniProt Q9H2Z4 175-261)
# T3 sequence: T1 sequence with L43P
# HOXB9 [5] = target: HOXB9 (Homo sapiens, UniProt P17482 171-250)
# NKX2-4 [6] = target: T4, NKX2-4 (Homo sapiens, UniProt Q9H2Z4 175-261, R246Q)
# T4 sequence: T1 sequence with L43P, R72Q
# HOXB9 [7] = target: HOXB9 (Homo sapiens, UniProt P17482 171-250, R186Q)
# CRX [8] = target: CRX (Homo sapiens, UniProt O43186 26-111)
# CRX [9] = target: CRX (Homo sapiens, UniProt O43186 26-111, E42D)
# CRX [10] = target: CRX (Homo sapiens, UniProt O43186 26-111, R41L)
# HOXB6 = HOXB6 (Homo sapiens, UniProt P17509 132-218)
# HOXC9 [11] = target: HOXC9 (Homo sapiens, UniProt P31274 178-260, K195R)
# NKX2-6 = target: T5, NKX2-6 (Homo sapiens, UniProt A6NCS4 118-204, R150C)
# T5 sequence: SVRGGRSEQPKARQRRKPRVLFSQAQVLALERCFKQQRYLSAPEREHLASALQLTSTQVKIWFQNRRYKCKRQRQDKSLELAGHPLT
# HOXC9 [12] = target: HOXC9 (Homo sapiens, UniProt P31274 178-260)
# ALX1 [13] = target: ALX1 (Homo sapiens, UniProt Q15699 118-204, L144V)
# HOXC9 [14] = target: HOXC9 (Homo sapiens, UniProt P31274 178-260, R193K)
# ALX1 [15] = target: ALX1 (Homo sapiens, UniProt Q15699 118-204, L144R)
# HOXC9 [16] = target: HOXC9 (Homo sapiens, UniProt P31274 178-260, R222W)
# ALX1 [17] = target: ALX1 (Homo sapiens, UniProt Q15699 118-204)
# PITX2 = PITX2 (Homo sapiens, UniProt Q99697 72-157)
# Chain of CRX (Homo sapiens, UniProt O43186 26-111, E42D) (O43186 26-111 E42D): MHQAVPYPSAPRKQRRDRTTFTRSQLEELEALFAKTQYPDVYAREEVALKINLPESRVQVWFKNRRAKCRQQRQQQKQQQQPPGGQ
# Chain of CRX (Homo sapiens, UniProt O43186 26-111) (O43186 26-111): as the sequence (O43186 26-111 E42D) above, with D17E counted along it
# Chain of CRX (Homo sapiens, UniProt O43186 26-111, R41L) (O43186 26-111 R41L): as the sequence (O43186 26-111 E42D) above, with R16L, D17E counted along it
# Chain of ALX1 (Homo sapiens, UniProt Q15699 118-204, L144V) (Q15699 118-204 L144V): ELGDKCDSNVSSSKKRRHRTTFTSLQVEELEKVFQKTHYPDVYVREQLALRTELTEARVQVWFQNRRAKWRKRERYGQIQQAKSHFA
# Chain of HOXC9 (Homo sapiens, UniProt P31274 178-260) (P31274 178-260): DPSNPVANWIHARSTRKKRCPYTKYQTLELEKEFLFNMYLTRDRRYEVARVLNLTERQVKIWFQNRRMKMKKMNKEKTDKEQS
# Chain of ALX1 (Homo sapiens, UniProt Q15699 118-204) (Q15699 118-204): as the sequence (Q15699 118-204 L144V) above, with V27L counted along it
# Chain of HOXC9 (Homo sapiens, UniProt P31274 178-260, R222W) (P31274 178-260 R222W): as the sequence (P31274 178-260) above, with R45W counted along it
# Chain of HOXB6 (P17509 132-218): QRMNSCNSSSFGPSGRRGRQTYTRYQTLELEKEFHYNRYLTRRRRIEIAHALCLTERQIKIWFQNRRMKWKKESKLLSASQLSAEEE
# Chain of HOXC9 (Homo sapiens, UniProt P31274 178-260, R193K) (P31274 178-260 R193K): as the sequence (P31274 178-260) above, with R16K counted along it
# Chain of HOXC9 (Homo sapiens, UniProt P31274 178-260, K195R) (P31274 178-260 K195R): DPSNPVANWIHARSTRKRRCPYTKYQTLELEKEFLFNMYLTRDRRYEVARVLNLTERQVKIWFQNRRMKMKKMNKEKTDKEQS
# Chain of HOXB9 (Homo sapiens, UniProt P17482 171-250, R186Q) (P17482 171-250 R186Q): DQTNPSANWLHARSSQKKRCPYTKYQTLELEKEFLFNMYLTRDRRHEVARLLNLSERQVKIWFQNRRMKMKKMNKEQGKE
# Chain of HOXB9 (Homo sapiens, UniProt P17482 171-250) (P17482 171-250): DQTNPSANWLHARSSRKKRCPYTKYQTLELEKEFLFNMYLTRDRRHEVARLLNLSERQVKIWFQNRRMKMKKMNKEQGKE
# Chain of ALX1 (Homo sapiens, UniProt Q15699 118-204, L144R) (Q15699 118-204 L144R): as the sequence (Q15699 118-204 L144V) above, with V27R counted along it
# Chain of HOXB9 (Homo sapiens, UniProt P17482 171-250, T197M) (P17482 171-250 T197M): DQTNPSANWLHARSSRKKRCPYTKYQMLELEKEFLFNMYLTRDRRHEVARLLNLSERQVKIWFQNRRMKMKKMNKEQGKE
sequence,measurement,setting,value
CTGGGGGC,binding signal,NKX2-4 [1],"9.39 upbm affinity estimate (log intensity, higher = more binding, comparable within an allelic series)"
same,binding signal,HOXB9 [2],"8.38 upbm affinity estimate (log intensity, higher = more binding, comparable within an allelic series)"
same,binding signal,NKX2-4 [3],"9.45 upbm affinity estimate (log intensity, higher = more binding, comparable within an allelic series)"
same,binding signal,NKX2-4 [4],"9.5 upbm affinity estimate (log intensity, higher = more binding, comparable within an allelic series)"
same,binding signal,HOXB9 [5],"8.3 upbm affinity estimate (log intensity, higher = more binding, comparable within an allelic series)"
same,binding signal,NKX2-4 [6],"9.37 upbm affinity estimate (log intensity, higher = more binding, comparable within an allelic series)"
same,binding signal,HOXB9 [7],"8.44 upbm affinity estimate (log intensity, higher = more binding, comparable within an allelic series)"
ATAATATC,binding signal,CRX [8],"11.2 upbm affinity estimate (log intensity, higher = more binding, comparable within an allelic series)"
same,binding signal,CRX [9],"10.9 upbm affinity estimate (log intensity, higher = more binding, comparable within an allelic series)"
same,binding signal,CRX [10],"10.8 upbm affinity estimate (log intensity, higher = more binding, comparable within an allelic series)"
same,binding signal,HOXB6,"10.8 upbm affinity estimate (log intensity, higher = more binding, comparable within an allelic series)"
ACACGCCC,binding signal,CRX [8],"8.11 upbm affinity estimate (log intensity, higher = more binding, comparable within an allelic series)"
same,binding signal,CRX [9],"8.24 upbm affinity estimate (log intensity, higher = more binding, comparable within an allelic series)"
same,binding signal,CRX [10],"8.26 upbm affinity estimate (log intensity, higher = more binding, comparable within an allelic series)"
GCTGCCGA,binding signal,NKX2-4 [1],"9.14 upbm affinity estimate (log intensity, higher = more binding, comparable within an allelic series)"
same,binding signal,HOXC9 [11],"9.65 upbm affinity estimate (log intensity, higher = more binding, comparable within an allelic series)"
same,binding signal,NKX2-4 [3],"9.11 upbm affinity estimate (log intensity, higher = more binding, comparable within an allelic series)"
same,binding signal,NKX2-4 [4],"9.11 upbm affinity estimate (log intensity, higher = more binding, comparable within an allelic series)"
same,binding signal,NKX2-6,"9.17 upbm affinity estimate (log intensity, higher = more binding, comparable within an allelic series)"
same,binding signal,HOXC9 [12],"9.69 upbm affinity estimate (log intensity, higher = more binding, comparable within an allelic series)"
same,binding signal,ALX1 [13],"6.5 upbm affinity estimate (log intensity, higher = more binding, comparable within an allelic series)"
same,binding signal,HOXC9 [14],"9.57 upbm affinity estimate (log intensity, higher = more binding, comparable within an allelic series)"
same,binding signal,ALX1 [15],"6.4 upbm affinity estimate (log intensity, higher = more binding, comparable within an allelic series)"
same,binding signal,NKX2-4 [6],"9.29 upbm affinity estimate (log intensity, higher = more binding, comparable within an allelic series)"
same,binding signal,HOXC9 [16],"9.8 upbm affinity estimate (log intensity, higher = more binding, comparable within an allelic series)"
same,binding signal,ALX1 [17],"6.43 upbm affinity estimate (log intensity, higher = more binding, comparable within an allelic series)"
AATCACTA,binding signal,CRX [8],"10.3 upbm affinity estimate (log intensity, higher = more binding, comparable within an allelic series)"
same,binding signal,CRX [9],"10.2 upbm affinity estimate (log intensity, higher = more binding, comparable within an allelic series)"
same,binding signal,CRX [10],"9.96 upbm affinity estimate (log intensity, higher = more binding, comparable within an allelic series)"
AGGCTTAA,binding signal,CRX [8],"12.8 upbm affinity estimate (log intensity, higher = more binding, comparable within an allelic series)"
same,binding signal,CRX [10],"12.1 upbm affinity estimate (log intensity, higher = more binding, comparable within an allelic series)"
CTGGTCGA,binding signal,CRX [8],"8.44 upbm affinity estimate (log intensity, higher = more binding, comparable within an allelic series)"
same,binding signal,CRX [9],"8.35 upbm affinity estimate (log intensity, higher = more binding, comparable within an allelic series)"
same,binding signal,CRX [10],"8.29 upbm affinity estimate (log intensity, higher = more binding, comparable within an allelic series)"
GGGCTTAA,binding signal,CRX [8],"12.7 upbm affinity estimate (log intensity, higher = more binding, comparable within an allelic series)"
same,binding signal,PITX2,"12.7 upbm affinity estimate (log intensity, higher = more binding, comparable within an allelic series)"
same,binding signal,CRX [10],"12.1 upbm affinity estimate (log intensity, higher = more binding, comparable within an allelic series)"
CAGGTGCG,binding signal,CRX [8],"8.4 upbm affinity estimate (log intensity, higher = more binding, comparable within an allelic series)"
same,binding signal,CRX [9],"8.3 upbm affinity estimate (log intensity, higher = more binding, comparable within an allelic series)"
same,binding signal,CRX [10],"8.29 upbm affinity estimate (log intensity, higher = more binding, comparable within an allelic series)"
CGGATTAC,binding signal,CRX [8],"13.4 upbm affinity estimate (log intensity, higher = more binding, comparable within an allelic series)"
same,binding signal,CRX [9],"13.3 upbm affinity estimate (log intensity, higher = more binding, comparable within an allelic series)"
same,binding signal,CRX [10],"13.3 upbm affinity estimate (log intensity, higher = more binding, comparable within an allelic series)"
GGGTGGCA,binding signal,CRX [8],"8.24 upbm affinity estimate (log intensity, higher = more binding, comparable within an allelic series)"
same,binding signal,CRX [9],"8.24 upbm affinity estimate (log intensity, higher = more binding, comparable within an allelic series)"
same,binding signal,CRX [10],"8.32 upbm affinity estimate (log intensity, higher = more binding, comparable within an allelic series)"
CTTGCTAC,binding signal,CRX [8],"8.21 upbm affinity estimate (log intensity, higher = more binding, comparable within an allelic series)"
same,binding signal,CRX [9],"8.34 upbm affinity estimate (log intensity, higher = more binding, comparable within an allelic series)"
same,binding signal,CRX [10],"8.28 upbm affinity estimate (log intensity, higher = more binding, comparable within an allelic series)"
CTTAAGCC,binding signal,CRX [8],"12.7 upbm affinity estimate (log intensity, higher = more binding, comparable within an allelic series)"
same,binding signal,CRX [10],"11.9 upbm affinity estimate (log intensity, higher = more binding, comparable within an allelic series)"
GCGTGCAC,binding signal,CRX [8],"8.43 upbm affinity estimate (log intensity, higher = more binding, comparable within an allelic series)"
same,binding signal,CRX [9],"8.37 upbm affinity estimate (log intensity, higher = more binding, comparable within an allelic series)"
same,binding signal,CRX [10],"8.37 upbm affinity estimate (log intensity, higher = more binding, comparable within an allelic series)"
